# Results filed as inconclusive are left out. A call without a number means that no potency is given here. The source made the active and inactive calls. Calls follow the shape of the dose curve; as a rule, active = well fitted inhibition curve with a large enough effect; inconclusive = small, poorly fitted or top-dose-only effect; inactive = flat fitted curve, though single readings scatter.
# Test system: CP268
# Assay: qHTS profiling for inhibitors of Plasmodium falciparum proliferation (AID 504749); also: nearly all actives have a fitted effect of over 60% in size
# Conditions: P. falciparum in erythrocytes, SYBR Green DNA, 72 h; series mostly up to 28.7 µM
# How it was run: (§1)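 Readout was DNA-dye fluorescence from lysed cultures, ex 485/em 535 nm. Parasitized red cells had grown 72 h with compound; data scaled between 0.29 uM artemisinin and DMSO wells and corrected using vehicle-only plates.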
# Potency is read from the fitted curve at half-maximal effect.
row,Structure (SMILES),Potency
1,CC1(C)C(C=C(Cl)Cl)C1C(=O)OCc1cccc(Oc2ccccc2)c1 (stereo not drawn),inactive
2,CC1=C(/C=C/C(C)=C/C=C/C(C)=C/CO)C(C)(C)CCC1,inactive
3,O=S(=O)(O)c1cc(O)c2c(N=Nc3ccc(Nc4ccccc4)c4c(S(=O)(=O)O)cccc34)cc(S(=O)(=O)O)cc2c1,inactive
4,IC(I)I,inactive
5,CCCCCCCC(=O)O,inactive
6,CCCCC(CC)COC(=O)CC(C(=O)OCC(CC)CCCC)S(=O)(=O)O (stereo not drawn),inactive
7,C=C1C(=CC=C2CCC[C@@]3(C)[C@@H]2CC[C@H]3[C@H](C)CCCC(C)C)C[C@@H](O)C[C@@H]1O,inactive
8,COc1cc(-c2ccc(-[n+]3nc(-c4ccccc4)nn3-c3ccc([N+](=O)[O-])cc3)c(OC)c2)ccc1-[n+]1nc(-c2ccccc2)nn1-c1ccc([N+](=O)[O-])cc1,16.9 µM (active)
9,O=C(O)c1cc(=O)c2c3nc4ccccc4oc-3cc(=O)c2[nH]1,inactive
10,NC(=O)c1ncn(C2OC(CO)C(O)C2O)n1 (stereo not drawn),inactive
11,Nc1c(Br)cc(Br)cc1CNC1CCC(O)CC1 (stereo not drawn),inactive
12,O=C(Nc1ccc(Br)cc1)c1cc(Br)c(Br)s1,12 µM (active)

# Test system: CP269
# Assay: as above
# Conditions: P. falciparum in erythrocytes, SYBR Green DNA, 72 h; series mostly up to 28.7 µM
# How it was run: as §1
row,Structure (SMILES),Potency
1,CC1(C)C(C=C(Cl)Cl)C1C(=O)OCc1cccc(Oc2ccccc2)c1 (stereo not drawn),inactive
2,CN(C)CCCN1c2ccccc2C(C)(C)c2ccccc21,inactive
3,CCN(CC)CCOc1ccc(-c2nc3cc(Cl)ccc3s2)cc1,inactive
4,IC(I)I,inactive
5,CC[C@@]1(O)C(=O)OCc2c1cc1n(c2=O)Cc2cc3c([N+](=O)[O-])cccc3nc2-1,10.7 µM (active)
6,CCCCCCCC(=O)O,inactive
7,CCCCC(CC)COC(=O)CC(C(=O)OCC(CC)CCCC)S(=O)(=O)O (stereo not drawn),inactive
8,C=C1C(=CC=C2CCC[C@@]3(C)[C@@H]2CC[C@H]3[C@H](C)CCCC(C)C)C[C@@H](O)C[C@@H]1O,inactive
9,C#C[C@]1(O)CC[C@H]2[C@@H]3CCC4=CCCC[C@@H]4[C@H]3C(=C)C[C@@]21CC,inactive
10,CCOC(=O)C1=C(C)NC(C)=C(C(=O)OCC)C1c1ccccc1C=CC(=O)OC(C)(C)C,15.1 µM (active)
11,O=C(O)c1cc(=O)c2c3nc4ccccc4oc-3cc(=O)c2[nH]1,inactive
12,NC(=O)c1ncn(C2OC(CO)C(O)C2O)n1 (stereo not drawn),inactive
13,NC1C2CN(c3nc4c(cc3F)c(=O)c(C(=O)O)cn4-c3ccc(F)cc3F)CC12 (stereo not drawn),6.75 µM (active)
14,Nc1c(Br)cc(Br)cc1CNC1CCC(O)CC1 (stereo not drawn),inactive
15,CC(C)=O,inactive
16,COC(=O)C1=C(C#N)NC(C)=C(C(=O)OC(C)C)C1c1cccc([N+](=O)[O-])c1 (stereo not drawn),13.5 µM (active)

# Reference: PubChem BioAssay (NCATS)
